Data taken from PubChem BioAssay (NCATS).
Inconclusive results are not listed. Calls of active or inactive are those of the source. Unless noted, calls come from the whole dose curve; as a rule, active = well fitted cell-killing curve with a large enough effect; inconclusive = small, poorly fitted or top-dose-only effect, or effect the other way; inactive = no such curve, though single readings can be large or run the other way.

What was measured:
[1] = Quantitative High-Throughput drug screen in 47 multiple myeloma cell lines against the NCATS MIPE library collection: XG1_PLB cell viability assay (AID 1919866); note: nearly all actives have a fitted effect of over 35% in size
Outline: (§1)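 qHTS format: cells plated (500/well), pin-dosed with MIPE 4.0 compounds, kept 48 h at 37 °C. Readout was CellTiter-Glo luminescence, median RLU.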

[2] = Quantitative High-Throughput drug screen in 47 multiple myeloma cell lines against the NCATS MIPE library collection: VP6_DJ cell viability assay (AID 1919867); note: nearly all actives have a fitted effect of over 40% in size
Outline: as §1

[3] = Quantitative High-Throughput drug screen in 47 multiple myeloma cell lines against the NCATS MIPE library collection: UTMC2_PLB cell viability assay (AID 1919868); conditions: CellTiter-Glo ATP luminescence, 48 h; viability (% of DMSO control): at 45.8 µM (top of the series) unless noted; note: nearly all actives have a fitted effect of over 55% in size
Outline: as §1

[4] = Quantitative High-Throughput drug screen in 47 multiple myeloma cell lines against the NCATS MIPE library collection: PCM6_Riken cell viability assay (AID 1919870); note: nearly all actives have a fitted effect of over 30% in size
Outline: as §1

[5] = Quantitative High-Throughput drug screen in 47 multiple myeloma cell lines against the NCATS MIPE library collection: RPMI8226_ATCC cell viability assay (AID 1919871); note: nearly all actives have a fitted effect of over 30% in size
Outline: as §1

[6] = Quantitative High-Throughput drug screen in 47 multiple myeloma cell lines against the NCATS MIPE library collection: OPM2_DSMZ cell viability assay (AID 1919872); note: nearly all actives have a fitted effect of over 30% in size
Outline: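 We plated 500 myeloma cells per well, pinned in MIPE 4.0 compounds, and incubated for 48 hours at 37C. ATP was then quantified with CellTiter-Glo, with DMSO and media-only wells defining 100% and 0%.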

[7] = Quantitative High-Throughput drug screen in 47 multiple myeloma cell lines against the NCATS MIPE library collection: KMS11_JCRBsus cell viability assay (AID 1919873); note: nearly all actives have a fitted effect of over 50% in size
Outline: as §1

[8] = Quantitative High-Throughput drug screen in 47 multiple myeloma cell lines against the NCATS MIPE library collection: KMS28BM_JCRB cell viability assay (AID 1919874); note: nearly all actives have a fitted effect of over 35% in size
Outline: as §1

[9] = qHTS drug screen for cell cycle checkpoint inhibitors in PARPi-resistant BRCA-mutant ovarian cancer cell lines. (AID 1963452; calls by dose curve); conditions: PEO1/OlaR viability, CellTiter-Glo luminescence, 96 h; for Z-AUC: stronger effect = lower value
Outline: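 PEO1, PEO4 and PEO1/OlaR ovarian cancer cells, 600 per well, exposed 96 h at 37C to a dilution series. Viability read by CellTiter-Glo luminescence, normalized to DMSO and empty wells; activity summarized as Z-AUC.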

[10] = qHTS for identification of novel therapeutic agents for treatment of microphthalmiaassociated transcription factor (MiT) renal cell carcinoma (RCC) (AID 1963991; calls by dose curve); conditions: CellTiter-Glo, 48 h; for Potency: active = Z-AUC below -0.8 in all three lines; for z-score: stronger effect = lower value
Outline: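 Curves over 11 concentrations were fitted to CellTiter-Glo luminescence, scaled between empty wells (0%) and DMSO (100%) viability. Cells were UOK109, UOK124 and UOK145 TFE3-fusion RCC lines at 500/well, exposed 48 hours at 37 C.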

[11] = Quantitative High-Throughput drug screen in 47 multiple myeloma cell lines against the NCATS MIPE library collection: PE2_PLB cell viability assay (AID 1919869); note: nearly all actives have a fitted effect of over 35% in size
Outline: as §1

[12] = measured here: PEO1 parental Z-AUC
[13] = TFE3-RCC UOK109 viability, measured here: UOK109 Z-AUC
[14] = TFE3-RCC viability, measured here: UOK124 Z-AUC
[15] = TFE3-RCC viability, measured here: UOK145 Z-AUC
Potency is the fitted concentration of half-maximal effect.

| SMILES | Potency [1] | Potency [2] | Potency [3] | Potency [4] | Potency [5] | Potency [6] | Potency [7] | Potency [8] | Potency [9] | Z-AUC [9, 12] | Z-AUC ([9]; measured here: PEO4 Z-AUC) | Potency ([10]; TFE3-RCC UOK109 viability) | z-score [10, 13] | z-score [10, 14] | z-score [10, 15] | Z-AUC [9] | Potency [11] |
| --- | --- | --- | --- | --- | --- | --- | --- | --- | --- | --- | --- | --- | --- | --- | --- | --- | --- |
| CC[C@@H]1C(=O)N(C)c2cnc(Nc3ccc(C(=O)NC4CCN(C)CC4)cc3OC)nc2N1C1CCCC1 | 0.0083 µM (active) | 2.96 µM (active) | inactive | 7.43 µM (active) | 7.43 µM (active) | 0.059 µM (active) | 0.0209 µM (active) | 0.0118 µM (active) | 0.0436 µM (active) | -2.65 | -2.67 | 4.18 µM (active) | -0.898 | -2.05 | -1.29 | – | – |
| CN1CCC(CNc2ccc3ncc(-c4cccc(OC(F)(F)F)c4)n3n2)CC1 | 5.9 µM (active) | 7.43 µM (active) | 5.9 µM (active) | 5.9 µM (active) | – | 23.5 µM (active) | 6.62 µM (active) | 8.33 µM (active) | – | -0.0601 | -0.00259 | – | – | – | – | -0.465 (inactive) | – |
| Cc1c(CN2CCN(S(C)(=O)=O)CC2)sc2c(N3CCOCC3)nc(-c3cnc(N)nc3)nc12 | 0.0469 µM (active) | 0.0235 µM (active) | 0.0264 µM (active) | 0.418 µM (active) | – | 0.105 µM (active) | – | 0.0132 µM (active) | – | 0.564 | 0.402 | 0.0833 µM (active) | -2.2 | -2.43 | -2.46 | 0.0284 (inactive) | – |
| COc1cc(C(=O)N2CCC(N3CCN(C)CC3)CC2)ccc1Nc1ncc2c(n1)N(C)c1ccccc1C(=O)N2C | 2.64 µM (active) | 1.18 µM (active) | – | 14.8 µM (active) | 10.5 µM (active) | 10.5 µM (active) | 1.66 µM (active) | 3.32 µM (active) | – | -0.239 | -1.55 | – | – | – | – | -0.667 (inactive) | 5.26 µM (active) |
| COc1cccc2c(NCc3ccccc3)nc(-n3c(N)nc4ccccc43)nc12 | 2.35 µM (active) | 4.18 µM (active) | – | 2.35 µM (active) | 8.33 µM (active) | 8.33 µM (active) | 2.64 µM (active) | 2.96 µM (active) | – | 0.136 | -0.014 | – | – | – | – | -0.255 (inactive) | 5.26 µM (active) |
| CCCCOc1c(C(=O)c2c(F)cc(C)cc2F)cnc2n[nH]cc12 | 2.96 µM (active) | 3.32 µM (active) | 3.32 µM (active) | 2.64 µM (active) | 5.9 µM (active) | 7.43 µM (active) | 2.64 µM (active) | 2.96 µM (active) | – | 0.585 | -0.136 | – | – | – | – | 0.41 (inactive) | – |
| CCn1cc(-c2ccnc3[nH]c(-c4cccc(CN(C)C)c4)cc23)c(-c2ccc(NC(=O)N(C)C)cc2)n1 | 1.18 µM (active) | 1.48 µM (active) | 0.743 µM (active) | 9.35 µM (active) | 14.8 µM (active) | 11.8 µM (active) | 0.833 µM (active) | 6.62 µM (active) | 2.45 µM (active) | -1.7 | -1.88 | – | – | – | – | – | – |
| CC(C)=CCCC(C)=CCCC(C)=CCSc1ccccc1C(=O)O | 0.662 µM (active) | 1.87 µM (active) | 1.18 µM (active) | 6.62 µM (active) | 0.418 µM (active) | 4.18 µM (active) | 0.209 µM (active) | 5.9 µM (active) | – | – | – | – | – | – | – | – | – |
| CCS(=O)(=O)c1cccc(-c2cc(C(=O)NC3CCN(C)CC3)c(C)c3[nH]c4ncc(C)cc4c23)c1 | 0.526 µM (active) | 0.935 µM (active) | 0.118 µM (active) | 1.66 µM (active) | 5.9 µM (active) | 2.64 µM (active) | 0.526 µM (active) | 0.833 µM (active) | – | -0.937 | -0.883 | – | – | – | – | -0.945 (inactive) | – |
| CC(C)(C)OC(=O)Nc1ccc(-c2cc(C(=O)NCCCCCCC(=O)NO)no2)cc1 | 1.87 µM (active) | 0.833 µM (active) | 0.59 µM (active) | 1.87 µM (active) | 3.32 µM (active) | 2.64 µM (active) | 1.48 µM (active) | 1.05 µM (active) | – | – | – | – | – | – | – | – | – |
| O=C(O)Cn1nnc(-c2cc(N3CCC(Oc4cc(F)ccc4Br)CC3)no2)n1 | inactive | inactive | – | inactive | inactive | inactive | inactive | inactive | – | -0.799 | -1.41 | – | 0.654 | 0.371 | 1.36 | -0.81 (inactive) | inactive |
| N#CCNC(=O)c1ccc(-c2ccnc(Nc3ccc(N4CCOCC4)cc3)n2)cc1 | 5.26 µM (active) | 3.72 µM (active) | – | 3.32 µM (active) | 16.6 µM (active) | 20.9 µM (active) | 7.43 µM (active) | 7.43 µM (active) | – | 0.159 | 0.613 | – | – | – | – | -0.322 (inactive) | 2.96 µM (active) |
| CCCCN1CCC(CNC(=O)c2c3n(c4ccccc24)CCCO3)CC1 | 0.743 µM (active) | 10.5 µM (active) | 9.35 µM (active) | 3.32 µM (active) | – | – | 13.2 µM (active) | – | – | – | – | – | – | – | – | – | – |
| CN(C)CC=CC(=O)Nc1cc2c(Nc3ccc(F)c(Cl)c3)ncnc2cc1O[C@H]1CCOC1 | 4.18 µM (active) | 0.59 µM (active) | 5.26 µM (active) | 1.18 µM (active) | 16.6 µM (active) | – | 6.62 µM (active) | 11.8 µM (active) | – | – | – | – | – | – | – | – | – |
